Source: PubChem BioAssay
The entries come from a sample that favours hits as a whole.
A1 inhib: inhibitors of A1. caspase activation, % (no concentration beside the values). 21,000 compounds, 0.51% hits. MEF A1-2A-BIM cells, caspase-Glo luminescence, 3 h; percent of clofoctol signal, DMSO as zero;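 active means most replicate scores above 10, or exactly half above 10 with mean activity above 10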;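 further: effector caspase 3 and 7 activity cleaving a DEVD luciferin substrate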
Of the large screens only hits and unclear results are named; the others gave an inactive call.

CCOC(=O)c1ccc(NC(=O)c2ccc(C(C)(C)C)cc2)cc1	none
CC(=O)NC(C)c1ccccc1 (stereo unspecified)	none
NC(=O)c1ccccc1NC(=O)c1cccc(Br)c1	none
CC(C)(C)CC(=O)NCc1cn2ccsc2n1	none
COc1ccc(CCNc2nc(SCC(=O)c3ccc(F)cc3)nc3ccccc23)cc1OC	A1 inhib 16
CC(=O)OC[C@H]1O[C@@H](n2cc(C)c(=O)[nH]c2=O)C[C@@H]1OC(C)=O	none
CC(C)c1ccc2c(c1)CCC1C(C)(C(N)=O)CCCC21C (stereo unspecified)	none
CNC(=O)Cn1cc2c(n1)-c1c(oc(C(=O)N3CCCC3)c1C)CC2	none
c1ccc(Oc2ncnc3sc4c(c23)CCCC4)cc1	none
COC(=O)CCn1c(=O)c2cccn2c2ccccc21	none
CC(C)(C)c1ccc(OCC(N)=NC(=O)c2ccc(OC(F)(F)F)cc2)cc1	none
O=C(CSc1ccc(F)cc1Cl)C12CC3CC(CC(C3)C1)C2	none
C=C(C(=O)O[C@H]1C/C=C(/C)C[C@H](O)[C@H]2[C@H](C)C(=O)O[C@@H]2/C=C\1C)[C@@H]1CCC(=C)[C@@H]2C[C@H](O[C@@H]3O[C@H](COC(=O)CC(=O)O)[C@@H](O)[C@H](O)[C@H]3O)C(=C)[C@@H]2C1	none
C[C@@H]1O[C@@H](O[C@H]2[C@H](O)[C@@H](O)[C@H](OC[C@H]3O[C@@H](OC(=O)[C@]45CCC(C)(C)CC4C4=CCC6[C@@]7(C)CC[C@H](O)C(C)(C)C7CC[C@@]6(C)[C@]4(C)CC5)[C@H](O)[C@@H](O)[C@@H]3O)O[C@@H]2CO)[C@H](O)[C@H](O)[C@H]1O (stereo partly specified)	none
CCOC(=O)c1ccc(NC(=O)c2oc3c(c2C)-c2nn(Cc4ccc(C)cc4)cc2CC3)cc1	A1 inhib 21.8
CCN(C(=O)c1cc2c(=O)[nH]c3ccc(C)cc3c2s1)c1ccccc1	none
CC1CCN(S(=O)(=O)c2ccc(NC(=O)/C=C/c3ccccc3)cc2)CC1	none
CCOc1ccc(NC(=O)Cc2ccccc2OC)cc1	none
COc1ccc(OC)c(Nc2nc(-c3cccc(Cl)c3)c3c(n2)-c2ccccc2OC3)c1	none
O=C1Nc2ccccc2/C1=C/C(=O)c1ccc(Cl)cc1	A1 inhib 65
CN(C)c1ccc(/C=C2/C(=O)Nc3ccccc32)cc1	none
Cc1[nH]c2ccccc2c1C(c1ccccc1)N1CCN(C)CC1 (stereo unspecified)	A1 inhib 65.7
NS(=O)(=O)c1ccc(CCn2c(=S)[nH]c3c(sc4ccccc43)c2=O)cc1	none
Cc1ccc(CNC(=O)c2c[nH]n3c(=O)cc(CSc4ccc(Cl)cc4)nc23)cc1	none
N#Cc1c(N)nc(Sc2ccc(Cl)cc2)c(C#N)c1-c1ccccc1	A1 inhib 42.5
CCCc1c(C#N)c(N)nc(SCCCN2CCN(c3cccc(Cl)c3)CC2)c1C#N	none
COc1cc(OC)cc(-c2nc(N)c3c(C)c(-c4ccc(OC)c(OC)c4)sc3n2)c1	A1 inhib 10.1
CS(=O)(=O)N(Cc1cc2ccccc2[nH]c1=O)c1ccccc1	none
COC(=O)c1ccc(NC(=O)CC(CC(=O)O)c2ccccc2)cc1 (stereo unspecified)	none
CNC(=O)/C(=C\c1ccc2c(c1)OCO2)NC(=O)c1ccco1	none
COC(=O)Cn1c(=O)c2c(nc3n2CCN3c2ccccc2)n(C)c1=O	A1 inhib 37
Cc1ccc(CNC(=O)CSc2nc(NCCc3ccccc3)c3ccccc3n2)cc1	none
COc1cc(NC(=O)COc2cc(C)c(Cl)c(C)c2)ccc1NC(=O)c1cc2ccccc2o1	A1 inhib 16.5
CC1CCCN(S(=O)(=O)c2ccc(C(=O)Nc3ccccc3-c3nc4ccccc4[nH]3)cc2)C1 (stereo unspecified)	none
Cc1cc(NC(=O)CSc2nc3nccnc3c(=O)n2Cc2ccccc2)n[nH]1	none
COc1ccc(S(=O)(=O)n2nccc2-c2ccc(-c3cccs3)s2)cc1OC	none
CCOC(=O)CSc1cn(Cc2ccc(Cl)cc2)c2ccccc12	none
CC(C)(C)n1nc(-c2ccc(Cl)cc2)c2c(N)ncnc21	A1 inhib 13
O=C(NCC12CC3CC(CC(C3)C1)C2)N1CCN(CCO)CC1	none
Cc1ccc(-c2cc(=O)[nH]c3ccccc23)cc1	none
Cc1nc(Oc2ccc(NC(=O)c3ccccc3)cc2)c2c3c(sc2n1)CCC3	A1 inhib 29
C=C(C)CC1(NC(C)c2ccccc2)CCCCC1 (stereo unspecified)	A1 inhib 9.8
CCn1c2c(c3cc(Br)ccc31)CCCC2=O	none
COc1ccc(-c2c(C(F)(F)F)oc3c(CN4CCCC(C)C4)c(O)ccc3c2=O)cc1OC (stereo unspecified)	none
CCOC(=O)c1nc(N)c(=O)n(-c2ccc(Cl)cc2)n1	none
Cc1[nH]c2ccccc2c1C(O)c1cccnc1 (stereo unspecified)	none
CCOc1ccc2sc(C=NC(C)CC)c(O)c2c1 (stereo unspecified)	none
O=c1oc2ccccc2cc1-c1cn2cc(Cc3ccccc3Cl)sc2n1	none
Cn1nc(C(=O)N2CCOCC2)cc1C(=O)N1CCOCC1	none
CSc1c(-c2ccc(Cl)cc2)[nH]c2ccccc12	A1 inhib 13.8
O=C(NCc1cccnc1)/C(=C\c1ccc(Br)cc1)S(=O)(=O)c1ccccc1	none
CC1(c2ccc(F)cc2)CC(=O)c2cc(O)ccc2O1 (stereo unspecified)	none
FC(F)(F)c1ccc(Oc2ccc(Oc3ccc(C(F)(F)F)cn3)cc2)nc1	none
CCc1cccc2c(C(C(=O)c3ccccc3)c3c[nH]c4c(CC)cccc34)c[nH]c12	none
O=C(O)c1ccccc1C(=O)NCC1COc2ccccc2O1 (stereo unspecified)	none
O=C(O)CSC12CC3CC(CC(C3)C1)C2	none
O=C(CCc1ccc(O)cc1)CC(O)CCc1ccc(O)c(O)c1 (stereo unspecified)	none
CCCc1nc(N)c(C#N)c(-c2ccccc2)c1CC	none
CCCc1ccc(O)c(N)c1	none
COc1ccc2cc(C(C)c3nc4ccccc4[nH]3)ccc2c1 (stereo unspecified)	none
COC(=O)C1CCN(C(=O)c2ccccc2)CC1	none
CCSc1nnc2n(/N=C/c3cccs3)cnn12	none
CC(C)(C)C(=O)NC(=S)Nc1ccc2c(c1)COC2=O	none
COc1ccccc1CC(=O)Nc1ccc(-c2nc3ccccc3[nH]2)cc1	A1 inhib 29
Cc1cc(O)c(Cc2c(O)cc(C)c(C=O)c2O)c(O)c1C	none
O=c1c2ccccc2nc(SCc2ccc(Cl)cc2)n1Cc1cccs1	none
Cc1ccc(Cn2c(=N)n(CC(=O)O)c3ccccc32)cc1	none
Cc1ccc(SCC(=O)Nc2cc(C)on2)cc1	none
Cc1cc(-c2c(C(=O)Sc3ccccc3)c(C)nn2-c2ccccc2)no1	none
N#CSCC(=O)C12CC3CC(CC(C3)C1)C2	A1 inhib 36.2
CC(=O)NCCOc1ccc(C2CCCCC2)cc1	none
Cc1nc(Oc2ccc3c(C)cc(=O)oc3c2)c2c3c(sc2n1)CCC3	none
O=C(NCc1cccnc1)/C(=C\c1cccc(Oc2ccccc2)c1)S(=O)(=O)c1ccccc1	A1 inhib 47.0
Cc1ccccc1CSCC(=O)NCc1ccccc1	none
CC1(C)CC[C@@]2(C(=O)O[C@@H]3O[C@H](CO)[C@@H](O)[C@H](O)[C@H]3O)C(C1)C1=CCC3[C@@]4(C)CC[C@@H](O[C@@H]5O[C@H](C(=O)O)[C@@H](O[C@@H]6OC[C@@H](O)[C@H](O)[C@H]6O)[C@H](O)[C@H]5O)C(C)(C)C4CC[C@@]3(C)[C@]1(C)C[C@H]2O (stereo partly specified)	none
COC(=O)c1ccccc1NC(=O)CC1(c2ccc(Cl)cc2)C(=O)c2ccccc2C1=O	none
O=C(NCc1cccnc1)C1=CCN(S(=O)(=O)c2ccccc2)CC1	none
CCCCCCN(CCCCCC)C(=O)Cc1c(-c2ccc(F)cc2)[nH]c2ccccc12	none
CCc1nc(-n2nnc3cc(C)c(C)cc32)c2c3c(sc2n1)CCCC3	none
COc1cccc(NC(=O)COc2ccccc2OC)c1	none
O=C(CCN1CCN(c2ccccc2)CC1)c1ccc2ccccc2c1	none
CCn1c2c(c3cc(C4CCCCC4)ccc31)CCC/C2=N\O	A1 inhib 15.3
COC(=O)c1cc(NC(=O)c2cccc(Cl)c2)cc(C(=O)OC)c1	none
